Assay [1] in a line: BSK_3C_SRB: Viability Assessment in the BioMAP Diversity Plus: 3C Assay (AID 2283023).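 Also: fitted both ways against DMSO so a hit may be signal rise or drop.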 Particulars: primary human endothelial cells (HUVEC). The method, boiled down:
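Absorbance at 560 nm of sulforhodamine B-stained (0.1%) total protein served as a cytotoxicity readout in human umbilical vein endothelial cells, 24 h after chemical treatment. Signal was fitted bidirectionally relative to DMSO.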

Read-out in assay [2]: Matrix Metallopeptidase 1 (MMP1), MMP1 (gene 4312)
The assay can be described thus: BSK_BE3C_MMP1: BioMAP Diversity Plus: BE3C Assay for Matrix Metallopeptidase 1 (MMP1) Biomarker Activity (AID 2283024). To be noted: primary human bronchial epithelial cells; actives raise or lower the signal. The method, boiled down:
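ELISA measurement of MMP-1 after 24 h compound exposure of primary human bronchial epithelial cells. Changes in either direction fitted relative to DMSO; parallel SRB staining checked overt cytotoxicity.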

The nature of assay [3]: BSK_3C_Vis: BioMAP Diversity Plus: 3C Assay for Morphology Visualization (AID 2283025).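 Also: fitted both ways so gain or loss versus DMSO counts.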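 As to AC50: light microscopy image of cell morphology used as background control.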 To be noted: primary human endothelial cells (HUVEC). The method in brief:
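Light-microscopy visualization of HUVEC cultures at 24 h post-treatment, with DMSO as baseline for bidirectional fitting.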

Read-out in assay [4]: Pselectin, SELP (gene 6403)
As to the kind of experiment: BSK_4H_Pselectin: BioMAP Diversity Plus: 4H Assay for Pselectin Biomarker Activity (AID 2283026). To be noted: primary human endothelial cells (HUVEC); actives raise or lower the signal. The method in brief:
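ELISA of surface P-selectin on HUVEC, 24 h after dosing, with parallel SRB staining (0.1% after 10% TCA fixation, 560 nm) for overt cytotoxicity. Activity fitted in both directions relative to DMSO.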

A short description of assay [5]: BSK_4H_SRB: Viability Assessment in the BioMAP Diversity Plus: 4H Assay (AID 2283027).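 Also: cells exposed to compound for 24 h before staining.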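 As to AC50: curves fitted both ways versus DMSO so AC50 may be loss or gain.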 Particulars: primary human endothelial cells (HUVEC). The method in brief: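 Cytotoxicity read-out in primary human endothelial cells: after 24 h compound exposure, cells were TCA-fixed (10%), stained with 0.1% SRB and absorbance taken at 560 nm. Values fitted in both directions relative to DMSO.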

Assay [6] is described as follows: BSK_BE3C_SRB: Viability Assessment in the BioMAP Diversity Plus: BE3C Assay (AID 2283028).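 As to AC50: fitted both ways so AC50 may mark signal gain or loss versus DMSO.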 Particulars: primary human bronchial epithelial cells. The method in brief:
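Cells (human bronchial epithelial, primary) are treated with chemicals, and after 24 h the parallel cultures are fixed in 10% TCA. These are then stained with 0.1% SRB and read at 560 nm. Gain or loss of signal is fitted relative to DMSO.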

Read-out in assay [7]: Thrombomodulin, THBD (gene 7056)
The assay can be described thus: BSK_3C_Thrombomodulin: BioMAP Diversity Plus: 3C Assay for Thrombomodulin Biomarker Activity (AID 2283029). To be noted: primary human endothelial cells (HUVEC); actives raise or lower the signal. The method, boiled down:
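ELISA measurement of thrombomodulin on HUVEC surface 24 h after chemical dosing; activity fitted in both directions relative to DMSO vehicle.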

Read-out in assay [8]: Urokinase-type plasminogen activator receptor (uPAR), PLAUR (gene 5329)
As to the kind of experiment: BSK_4H_uPAR: BioMAP Diversity Plus: 4H Assay for Urokinase-type plasminogen activator receptor (uPAR) Biomarker Activity (AID 2283030). To be noted: primary human endothelial cells (HUVEC); actives raise or lower the signal. The method in brief:
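Cell-surface uPAR ELISA signal, measured 24 h after dosing human umbilical vein endothelial cells, was analyzed with bidirectional fitting relative to DMSO. Parallel SRB staining of total protein tracked overt cytotoxicity.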

Read-out in assay [9]: Vascular endothelial growth factor receptor 2 (Homo sapiens) (UniProt P35968)
As to the kind of experiment: BSK_4H_VEGFRII: BioMAP Diversity Plus: 4H Assay for Vascular endothelial growth factor receptor 2 (VEGFR2) Biomarker Activity (AID 2283031). To be noted: primary human endothelial cells (HUVEC); actives raise or lower the signal. The method in brief:
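ELISA read-out of VEGFRII in primary human umbilical vein endothelium, taken 24 h after chemical treatment. Responses are expressed relative to DMSO, with bidirectional fitting.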

Read-out in assay [10]: Human Leukocyte Antigen - DR isotype (HLADR), HLA-DRA (gene 3122)
As to the kind of experiment: BSK_BE3C_HLADR: BioMAP Diversity Plus: BE3C Assay for Human Leukocyte Antigen - DR isotype (HLADR) Biomarker Activity (AID 2283032). Particulars: primary human bronchial epithelial cells; actives raise or lower the signal. The method, boiled down:
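Cell-surface HLA-DR ELISA readout at 24 h after dosing in the BE3C primary human lung bronchial epithelial system; gain or loss of signal against DMSO, with parallel sulforhodamine B staining of total protein for overt cytotoxicity.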

The text below walks through data of PubChem BioAssay (EPA / NIEHS).

Active and inactive are the calls of the source. The calls were made as follows: active = hit-call score of the fitted dose curve at least 0.9, where 1 is the maximum; inactive = score below 0.9.

Regarding `C[C@@H](Oc1ccc(CNC(=O)c2cccnc2Oc2ccc3c(c2)OCO3)c(F)c1)C(=O)O`, the outcome in [1], in assay [2], in assay [3], in [4], in [5] and in [6] was inactive. The result in assay [7], in [8], in [9] and in assay [10] was inactive.

As for `Cc1nccn1-c1ccc(Sc2cccc(C3(C(N)=O)CCOCC3)c2)cc1`, the AC50 was 9.18 µM (active) in [1], 8.1 µM (active) in [2], 8.22 µM (active) in [7] and 12.8 µM (active) in assay [10]. Further, the outcome in assay [3], in assay [4], in assay [5], in assay [6], in assay [8] and in assay [9] was inactive.

As for `CCc1cccc(CC)c1N`, the outcome in assay [1], in assay [2], in assay [3], in assay [4], in [5] and in [6] was inactive. Further, the result in [7], in [8], in [9] and in [10] was inactive.

With `COc1cc2c(c(OC)c1OC)-c1ccc(OC)c(=O)cc1[C@@H](NC(C)=O)CC2`, the concentration at half-maximal activity (AC50) in [1] was 0.148 µM (active); in assay [3], 0.488 µM (active); in [4] it was 0.293 µM (active); in assay [5], 0.148 µM (active); in assay [8], 0.148 µM (active); in assay [10], 0.47 µM (active). In addition, the outcome in assay [2], in [6], in assay [7] and in assay [9] was inactive.

With `C[C@]12C=CC(=O)C=C1CC[C@H]1[C@@H]3C[C@@H](O)[C@](O)(C(=O)CO)[C@@]3(C)C[C@H](O)[C@@]12F`, the outcome in [1], in [2], in assay [3], in [4], in [5] and in assay [6] was inactive. The outcome in assay [7], in [8], in assay [9] and in [10] was inactive.

As for `Nc1ccn([C@@H]2O[C@H](CO)[C@@H](O)[C@@H]2O)c(=O)n1`, the AC50 was 7.44 µM (active) in assay [1], 39 µM (active) in assay [3] and 4.93 µM (active) in assay [8]. In addition, the outcome in assay [2], in assay [4], in assay [5], in assay [6], in assay [7] and in [9] was inactive. Also, the outcome in assay [10] was inactive.

Take `O=C(O)[C@H](O)[C@@H](O)C(=O)O`: the outcome in [1], in assay [2], in [3], in assay [4], in assay [5] and in assay [6] was inactive. The outcome in assay [7], in assay [8], in assay [9] and in [10] was inactive.

For the compound `OCc1ccccc1`, the outcome in assay [1], in [2], in [3], in [4], in assay [5] and in assay [6] was inactive. Besides, the result in assay [7], in assay [8], in assay [9] and in [10] was inactive.

For `CCCCCCCCCCCCCCCCOS(=O)(=O)O`, the outcome in assay [1], in assay [2], in assay [3], in assay [4], in assay [5] and in assay [7] was inactive. In addition, the outcome in [8] and in assay [9] was inactive. For the same compound, the half-maximal activity concentration (AC50) is 16.6 µM (active) in [6] and 15.1 µM (active) in [10].

As for `CCCCOC(=O)c1ccccc1`, the result in [1], in assay [2], in assay [3], in assay [4], in assay [5] and in [6] was inactive. Further, the outcome in assay [7], in assay [8], in [9] and in assay [10] was inactive.

With `O=C1CN(N=Cc2ccc([N+](=O)[O-])o2)C(=O)N1`, the outcome in [1], in assay [2], in assay [3], in assay [4], in assay [5] and in assay [6] was inactive. The outcome in [7], in assay [8], in [9] and in assay [10] was inactive.

On to `CC1(C)C(=O)N(Cl)C(=O)N1Cl`, for which the outcome in assay [1], in [2], in assay [3], in assay [4], in assay [5] and in assay [6] was inactive. Further, the result in assay [7], in assay [9] and in [10] was inactive.

For `NNC(=O)c1ccncc1`, the outcome in assay [1], in assay [2], in assay [3], in [4], in assay [5] and in assay [6] was inactive. Moreover, the result in assay [7], in [9] and in assay [10] was inactive.

As to `c1ccc2ncccc2c1`, the result in assay [1], in [2], in assay [3], in assay [4], in [5] and in assay [6] was inactive. For the same compound, the outcome in assay [7], in assay [9] and in [10] was inactive.

`NC(=O)N1c2ccccc2C=Cc2ccccc21`: the outcome in assay [1], in assay [2], in [3], in assay [4], in [5] and in assay [6] was inactive. For the same compound, the outcome in assay [7], in assay [9] and in [10] was inactive.

As to `CCOC(N)=O`, the outcome in assay [1], in [2], in assay [3], in assay [4], in [5] and in assay [6] was inactive. In addition, the result in assay [7], in [8], in [9] and in assay [10] was inactive.

For the compound `CCCOc1ccc(S(=O)(=O)N2CCN(CC)CC2)cc1-c1nc2c(CC)n(Cc3ccccn3)nc2c(=O)[nH]1`, the outcome in assay [1], in assay [2], in [3], in assay [4], in assay [5] and in [6] was inactive. The result in assay [7], in [9] and in [10] was inactive.

With `CCCCCCOC(=O)CC(CC(=O)OCCCCCC)(OC(=O)CCC)C(=O)OCCCCCC`, the result in assay [1], in assay [2], in [3], in [4], in assay [5] and in [6] was inactive. Besides, the outcome in [7], in assay [9] and in assay [10] was inactive.

Take `COc1cc(C(C)C)c2c(c1)S(=O)(=O)N(COc1cc(=O)n3cccc(OCCN4CCCCC4)c3n1)C2=O`: the outcome in assay [1], in [2], in assay [3], in [5], in [7] and in [9] was inactive. In addition, the concentration at half-maximal activity (AC50) was 5 µM (active) in assay [4], 8.23 µM (active) in assay [6], 4.05 µM (active) in assay [8] and 6.88 µM (active) in [10].

`CCOc1ccc2[nH]cc(C(=O)NCc3ccccc3)c(=O)c2n1`: the result in [1], in assay [2], in assay [3], in assay [4], in assay [5] and in assay [6] was inactive. Besides, the outcome in assay [7], in [8], in [9] and in [10] was inactive.
